Data reported in the supplement of paper PMC6853941.
A number with no mark means an inactive call.

tested on: MCF10A; assay: perturbation Mahalanobis distance of morphological profile vs DMSO controls (Mahalanobis distance (SD units)); higher = stronger morphological change, active = 7 or more; settings: screen batch: Batch1_Mahalanobis_Distance; 72 h
Description: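 MCF10A cells were seeded onto drugs dispensed acoustically into 384-well plates, using one dose per drug chosen from its human peak plasma concentration, and incubated for 72 h at 37 °C. Cells were stained for DNA, tubulin and mitochondria and imaged; 78 CellProfiler features were extracted, plate-normalised and compared with DMSO wells.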

Compound | perturbation Mahalanobis distance
O=[N+]([O-])O[C@H]1CO[C@H]2[C@@H]1OC[C@H]2O[N+](=O)[O-] [Isosorbide Dinitrate] (0.13 µM) | 2.18
C[C@]12CC[C@H]3[C@@H](CC[C@@]45O[C@@H]4C(O)=C(C#N)C[C@]35C)[C@@H]1CC[C@@H]2O [Trilostane] (308.7 µM) | 3.36
CC(C)(O)C(=O)Nc1ccc([N+](=O)[O-])c(C(F)(F)F)c1 [Hydroxyflutamide] (27.1 µM) | 5.03
COc1cc2c(cc1OC)C1CC(=O)C(CC(C)C)CN1CC2 (stereo not drawn) [Tetrabenazine] (10 µM) | 4.2
NC(=O)CS(=O)C(c1ccccc1)c1ccccc1 (stereo not drawn) [Armodafinil] (27.1 µM) | 3.56
C[C@]12CC[C@H]3[C@@H](CCC4=CC(=O)CC[C@@]43C)[C@@H]1CC[C@@H]2O [Testosterone] (0.17 µM) | 3.32
CC[C@@H](CO)NC(=O)[C@@H]1C=C2c3cccc4[nH]cc(c34)C[C@H]2N(C)C1 [Methylergonovine] (44 µM) | 2.29
C[C@]12Cc3cn[nH]c3C[C@@H]1CC[C@@H]1[C@@H]2CC[C@@]2(C)[C@H]1CC[C@]2(C)O [Stanozolol] (62.7 µM) | 2.14
NCC1(CC(=O)O)CCCCC1 [Gabapentin] (122.6 µM) | 2.06
Cc1cccc([C@H](C)c2cnc[nH]2)c1C [Dexmedetomidine] (42 µM) | 2.48
CN(C)C(=O)Oc1ccc[n+](C)c1 [Pyridostigmine  Bromide] (5.5 µM) | 2.83
NC1CC1c1ccccc1 (stereo not drawn) [Tranylcypromine] (7.5 µM) | 2.27
CCN(C(C)=O)c1cccc(-c2ccnc3c(C#N)cnn23)c1 [Zaleplon] (1.6 µM) | 2.43
O=C1CC[C@@]2(O)[C@H]3Cc4ccc(O)c5c4[C@@]2(CCN3CC2CC2)[C@H]1O5 [Naltrexone] (0.44 µM) | 3.73
CN1C[C@H](C(=O)N[C@]2(C)O[C@@]3(O)[C@@H]4CCCN4C(=O)[C@H](Cc4ccccc4)N3C2=O)C[C@@H]2c3cccc4[nH]cc(c34)C[C@H]21 [Dihydroergotamine] (74 µM) | 2.63
O=C(O)CCCc1ccc(N(CCCl)CCCl)cc1 [Chlorambucil] (8.1 µM) | 2.75
NCC(CC(=O)O)c1ccc(Cl)cc1 (stereo not drawn) [Baclofen] (4.7 µM) | 1.93
CCC(C)C(C)(COC(N)=O)COC(N)=O (stereo not drawn) [Mebutamate] (144.2 µM) | 2.17
COC[C@@H](NC(C)=O)C(=O)NCc1ccccc1 [Lacosamide] (49.9 µM) | 3.59

same assay, conditions: screen batch: Batch2_Mahalanobis_Distance; 72 h

Compound | perturbation Mahalanobis distance
O=[N+]([O-])O[C@H]1CO[C@H]2[C@@H]1OC[C@H]2O[N+](=O)[O-] [Isosorbide Dinitrate] (0.13 µM) | 2.62
C[C@]12CC[C@H]3[C@@H](CC[C@@]45O[C@@H]4C(O)=C(C#N)C[C@]35C)[C@@H]1CC[C@@H]2O [Trilostane] (308.7 µM) | 2.45
CC(C)(O)C(=O)Nc1ccc([N+](=O)[O-])c(C(F)(F)F)c1 [Hydroxyflutamide] (27.1 µM) | 4.63
COc1cc2c(cc1OC)C1CC(=O)C(CC(C)C)CN1CC2 (stereo not drawn) [Tetrabenazine] (10 µM) | 3.85
NC(=O)CS(=O)C(c1ccccc1)c1ccccc1 (stereo not drawn) [Armodafinil] (27.1 µM) | 2.45
C[C@]12CC[C@H]3[C@@H](CCC4=CC(=O)CC[C@@]43C)[C@@H]1CC[C@@H]2O [Testosterone] (0.17 µM) | 3.14
CC[C@@H](CO)NC(=O)[C@@H]1C=C2c3cccc4[nH]cc(c34)C[C@H]2N(C)C1 [Methylergonovine] (44 µM) | 3.37
C[C@]12Cc3cn[nH]c3C[C@@H]1CC[C@@H]1[C@@H]2CC[C@@]2(C)[C@H]1CC[C@]2(C)O [Stanozolol] (62.7 µM) | 3.12
NCC1(CC(=O)O)CCCCC1 [Gabapentin] (122.6 µM) | 2.79
Cc1cccc([C@H](C)c2cnc[nH]2)c1C [Dexmedetomidine] (42 µM) | 2.42
CN(C)C(=O)Oc1ccc[n+](C)c1 [Pyridostigmine  Bromide] (5.5 µM) | 2.49
NC1CC1c1ccccc1 (stereo not drawn) [Tranylcypromine] (7.5 µM) | 3.55
CCN(C(C)=O)c1cccc(-c2ccnc3c(C#N)cnn23)c1 [Zaleplon] (1.6 µM) | 3.38
O=C1CC[C@@]2(O)[C@H]3Cc4ccc(O)c5c4[C@@]2(CCN3CC2CC2)[C@H]1O5 [Naltrexone] (0.44 µM) | 3.37
CN1C[C@H](C(=O)N[C@]2(C)O[C@@]3(O)[C@@H]4CCCN4C(=O)[C@H](Cc4ccccc4)N3C2=O)C[C@@H]2c3cccc4[nH]cc(c34)C[C@H]21 [Dihydroergotamine] (74 µM) | 3.4
O=C(O)CCCc1ccc(N(CCCl)CCCl)cc1 [Chlorambucil] (8.1 µM) | 8.46 (active)
NCC(CC(=O)O)c1ccc(Cl)cc1 (stereo not drawn) [Baclofen] (4.7 µM) | 1.48
CCC(C)C(C)(COC(N)=O)COC(N)=O (stereo not drawn) [Mebutamate] (144.2 µM) | 3.78
COC[C@@H](NC(C)=O)C(=O)NCc1ccccc1 [Lacosamide] (49.9 µM) | 2.67
